Hits are enriched below; roughly 6.2% of the tested compounds scored in any of these assays.
KinaseGlo FLuc = Counterscreen for Luciferase (Kinase-Glo TM) Inhibition. Luciferin 4-monooxygenase (Photuris pensylvanica), Q27757. Kinase-Glo luciferase, ATP luminescence, 8 min. Potency, µM (series often up to 38.3 µM), without a hit: top-dose activity change, negative = inhibition, most hits filed as inhibitors. 200,000 compounds, 0.28% hits; further: nearly all actives have a fitted effect of over 60% in size
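Luminescence was the read-out, taken after 8-minute incubation at ambient temperature. Luciferase turned over luciferin with 10 uM ATP in imidazole pH 7.2 buffer containing KCl, MgCl2, Tween 20 and BSA.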
Gal4-VP16 FLuc = VP16 counterscreen qHTS for inhibitors of ROR gamma transcriptional activity | Drosophila S2 Gal4-VP16 UAS-luciferase, luminescence, 20 h | 310,000 compounds, 3.5% hits | Potency, µM (series often up to 53.6 µM), inactives show at the highest dose activity, negative = inhibition, hits mostly inhibitors | AID 2546, 2010;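 further: Gal4-VP16 expression switched on by copper sulfate through the metallothionein promoter; nearly all actives have a fitted effect of over 50% in size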
RORg inh = qHTS for inhibitors of ROR gamma transcriptional activity. Nuclear receptor ROR-gamma (Mus musculus), P51450. Potency, µM (highest dose often 53.6 µM), for inactives: at the top dose activity change, negative = inhibition, most hits filed as inhibitors. Drosophila S2 Gal4-RORgamma UAS-luciferase reporter, 20 h. 310,000 compounds, 5.4% hits; further: nearly all actives have a fitted effect of over 60% in size
Target sequence (P51450 whole entry, looked up, the tested form may be a part): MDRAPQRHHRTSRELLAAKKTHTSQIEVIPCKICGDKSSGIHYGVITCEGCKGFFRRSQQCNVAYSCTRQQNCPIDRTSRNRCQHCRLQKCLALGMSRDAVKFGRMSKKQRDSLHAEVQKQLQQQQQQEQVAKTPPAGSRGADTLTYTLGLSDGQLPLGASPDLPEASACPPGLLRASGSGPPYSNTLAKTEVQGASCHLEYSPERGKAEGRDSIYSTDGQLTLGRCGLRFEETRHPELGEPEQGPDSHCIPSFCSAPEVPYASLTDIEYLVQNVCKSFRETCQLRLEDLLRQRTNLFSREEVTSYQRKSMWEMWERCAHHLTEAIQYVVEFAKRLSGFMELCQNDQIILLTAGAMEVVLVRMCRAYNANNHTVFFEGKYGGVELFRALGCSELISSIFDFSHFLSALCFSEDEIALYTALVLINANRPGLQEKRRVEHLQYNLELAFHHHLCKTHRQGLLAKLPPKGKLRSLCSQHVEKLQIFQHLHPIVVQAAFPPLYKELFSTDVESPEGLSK
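Read-out: Photinus luciferase luminescence; inhibitors lower reporter signal. Insect Schneider cells with Gal4-ROR gamma fusion under metallothionein promoter, UAS reporter; 700 uM final copper sulfate induction, 20 hr, ambient temperature.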
Numbers without * were called inactive; ? = inconclusive; / = not tested or not shown; [ ] = another dose, or the depositor's remark. The call rests on the fitted dose curve; in most records, active means well fitted curve in the direction sought with a large enough effect; inconclusive means small, poorly fitted or top-dose-only effect, or another doubt; inactive means no such curve, though single readings can be large; an effect the other way counts as inactive or inconclusive. On the % scale 0 is the no-effect control and ±100 the full control effect; potency means the concentration at half of the fitted maximal effect.

SMILES | KinaseGlo FLuc | Gal4-VP16 FLuc | RORg inh
COc1ccc2[nH]c(=O)c(C(c3nnnn3C3CCCC3)N(C)C3CCCCC3)cc2c1 (configuration not stated) | -7% | 2% | 1%
S=c1ccss1 | -3% | ? | 13µM*
CN1CCN(c2ccc([N+](=O)[O-])cc2NC(=O)c2ccccc2Cl)CC1 | -3% | -8% | 5%
NCCCC(N)CC(=O)NC1CNC(=O)C(C2CC(O)N=C(N)N2)NC(=O)/C(=C/NC(N)=O)NC(=O)C(CO)NC(=O)C(CO)NC1=O (configuration not stated) | / | 2% | 5%[10 µM]
O=C(NC1CCCC1)c1n[nH]c2ccccc12 | -12% | ? | -2%
COc1ccc(-c2n[nH]c(=S)n2/N=C/c2cccn2C)cc1 | / | 0% | 25%
CN(C)C(=O)c1ccc(-c2nc(N3CCOCC3)c3ccccc3n2)cc1 | / | -17% | 17%
Cc1cccc(NC(=O)c2ccoc2C)n1 | ? | 9% | 26%
Cc1ccccc1OCC(=O)N/N=C/c1cccn1C | 9% | 0% | 8.9µM*
CNC(=S)N/N=C/c1c(Cl)cccc1Cl | 1% | 6.3µM* | 3.2µM*
CC[C@H](C)[C@H](NC(=O)[C@H](Cc1ccccc1)NC(=O)[C@H](CCC(=O)O)NC(=O)[C@H](CCCCN)NC(=O)[C@H](C)NC(=O)[C@H](C)NC(=O)[C@H](CCC(N)=O)NC(=O)CNC(=O)[C@H](CCC(=O)O)NC(=O)[C@H](CC(C)C)NC(=O)[C@H](Cc1ccc(O)cc1)NC(=O)[C@H](CO)NC(=O)[C@H](CO)NC(=O)[C@@H](NC(=O)[C@H](CC(=O)O)NC(=O)[C@H](CO)NC(=O)[C@@H](NC(=O)[C@H](Cc1ccccc1)NC(=O)[C@@H](NC(=O)CNC(=O)[C@H](CCC(=O)O)NC(=O)[C@H](C)NC(=O)[C@@H](N)Cc1cnc[nH]1)[C@@H](C)O)[C@@H](C)O)C(C)C)C(=O)N[C@@H](C)C(=O)N[C@@H](Cc1c[nH]c2ccccc12)C(=O)N[C@@H](CC(C)C)C(=O)N[C@H](C(=O)N[C@@H](CCCCN)C(N)=O)C(C)C | / | -7% | 2%
O=C(Nc1ncc(Cc2cccc(Cl)c2)s1)C1CCCO1 (configuration not stated) | 0% | 9% | ?
CCc1nnc(N/N=C/c2c(Cl)cccc2Cl)n1N | 8% | ? | ?
NC(=S)n1[nH]c(-c2ccc([N+](=O)[O-])cc2)c(N=Nc2ccc(O)cc2)c1=O | 1% | -4% | 1%
FC(F)(F)c1ccccc1-c1cc(NCCN2CCOCC2)ncn1 | / | 8% | 19%
Cc1ccc2c(C)cc(=S)[nH]c2c1 | -4% | ? | 4µM*
CCCC(=O)Nc1ccc(Cl)c(NC(=S)NC(=O)c2cc3ccccc3o2)c1 | -3% | ? | -20%
Cc1cnc(CNc2ccnc(-c3ccccc3Cl)n2)cn1 | 1% | -11% | 8%
CCOc1ccc(NC(=O)c2c(NC(=O)CN3CCN(C)CC3)sc3c2CCC3)cc1 | / | -1% | 42%
COc1ccc2sc(N(CCCN(C)C)C(=O)c3nc4ccccc4s3)nc2c1 | 3% | -5% | -1%
CNc1nc(=S)[nH]c2ccccc12 | / | -3% | -46%
O=[N+]([O-])c1cccc(/C=N/Nc2nc(NCc3ccccc3)nc(N3CCOCC3)n2)c1O | -1% | -16% | 1%
CCCn1cc(SCC(=O)Nc2nnc(C)s2)c2ccccc21 | 5% | -2% | ?
CCc1nnc(NC(=O)c2cccc(C(=O)Nc3nnc(CC)s3)n2)s1 | 2% | 0.18µM* | 0.018µM*
c1ccc(Nc2nc(-c3ccncc3)nc3ccccc23)cc1 | 6% | -18% | -26%
SMILES | KinaseGlo FLuc | Gal4-VP16 FLuc | RORg inh
CC(C)C[C@@H](CC(=O)N[C@H](CC(=O)N[C@@H]1CCCC[C@H]1C(=O)N[C@H](CC(=O)N[C@@H](CCC(=O)O)CC(=O)O)CC(C)C)C(C)C)NC(=O)[C@@H]1CCCC[C@H]1N | 2% | 5% | 6%
C/C(=C\C(=O)c1ccccc1)NNc1nc2ccccc2s1 | -2% | ? | 7.9µM*
Nc1ccc(S(=O)(=O)Nc2nccc(/C=C/c3ccc(Cl)cc3Cl)n2)cc1 | / | 5% | 5%
CCc1sc(C(=O)Nc2ccc(NC(C)=O)cc2)cc1C | 1% | 18% | ?
Nc1nc(-c2cccc(NS(=O)(=O)c3ccccc3)c2)cs1 | -4% | 18µM* | ?
COc1ccccc1N1CCN(C2CC(=O)N(c3ccc(F)cc3)C2=O)CC1 (configuration not stated) | / | 8% | -4%
COc1ccc2ccccc2c1/C=N/NC(=O)c1nnn(-c2nonc2N)c1CN(C)C | / | -1% | -6%
COCCCNC(=S)NNC(=S)Nc1ccc(OC)cc1 | / | -1% | -1%
Cc1ccc(NC(=O)CN2CCc3cc4c(cc3C2C)OCCCO4)cc1C (configuration not stated) | / | 0% | -10%
CC(C)(C)c1ccc(O)c(/C=N\O)c1 | -2% | ? | 11µM*
CCCc1sc(N)nc1-c1ccc(C)cc1 | -3% | -3% | ?
c1ccc(N2CCN(c3nc(-c4ccccn4)nc4ccccc34)CC2)cc1 | / | 1.6µM* | 0.28µM*
C[C@@H](NCCc1ccc(O)cc1)[C@@H](O)c1ccc(O)cc1 | -4% | / | /
Cc1ccc(-c2nnc(Cc3ccc([N+](=O)[O-])cc3)o2)cc1 | 12% | ? | 0.28µM*

Compound activity deposited in PubChem by National Center for Advancing Translational Sciences (NCATS).
